Potency and affinity values are given separately. Active and inactive are the calls of the source. No rule for the calls is given here.
Biological target: Acyl-homoserine lactone acylase PvdQ (Pseudomonas aeruginosa (strain ATCC 15692 / DSM 22644 / CIP 104116 / JCM 14847 / LMG 12228 / 1C / PRS 101 / PAO1)) (UniProt Q9I194)
Test: P. aeruginosa PvdQ acylase inhibitors, dose response, biochemical, fluorescence, plate reader and imaging, cherry-picks (AID 493231);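 also: 0% = neutral control wells and -100% = reference inhibitor wells; more negative values mean stronger inhibition of the acylase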
Conditions: purified PvdQ acylase, fluorogenic substrate; series mostly up to 10 µM; activity change, negative = inhibition: at the top concentration

Chain of Acyl-homoserine lactone acylase PvdQ (Pseudomonas aeruginosa (strain ATCC 15692 / DSM 22644 / CIP 104116 / JCM 14847 / LMG 12228 / 1C / PRS 101 / PAO1)) (Q9I194 whole entry, looked up): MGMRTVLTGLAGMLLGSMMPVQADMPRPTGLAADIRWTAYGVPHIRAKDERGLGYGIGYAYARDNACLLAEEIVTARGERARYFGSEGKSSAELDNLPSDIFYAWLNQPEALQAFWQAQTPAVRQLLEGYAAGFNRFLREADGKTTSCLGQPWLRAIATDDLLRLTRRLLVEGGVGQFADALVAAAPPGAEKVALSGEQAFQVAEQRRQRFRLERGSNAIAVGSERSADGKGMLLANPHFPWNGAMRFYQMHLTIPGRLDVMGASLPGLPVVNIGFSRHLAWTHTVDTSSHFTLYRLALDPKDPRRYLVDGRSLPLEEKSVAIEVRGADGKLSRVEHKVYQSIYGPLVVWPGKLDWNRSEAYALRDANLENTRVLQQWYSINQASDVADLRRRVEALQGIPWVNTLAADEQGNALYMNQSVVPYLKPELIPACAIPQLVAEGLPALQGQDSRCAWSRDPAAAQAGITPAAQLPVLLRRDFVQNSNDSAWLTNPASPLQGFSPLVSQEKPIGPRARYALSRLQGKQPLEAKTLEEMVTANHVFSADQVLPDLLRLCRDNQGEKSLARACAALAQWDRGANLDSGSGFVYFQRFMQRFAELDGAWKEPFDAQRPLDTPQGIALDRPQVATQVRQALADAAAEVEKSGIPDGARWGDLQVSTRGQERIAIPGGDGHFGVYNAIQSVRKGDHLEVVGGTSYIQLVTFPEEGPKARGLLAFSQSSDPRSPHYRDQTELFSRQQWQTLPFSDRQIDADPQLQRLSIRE

Activity change, negative = inhibition, inactive:
N#C/C(=C\c1ccc([N+](=O)[O-])cc1)c1ccccn1 -1.17 unspecified
Cc1ccc(-n2c(C)cn(C(=O)c3ccccc3)c2=S)cc1 8.55 unspecified
NC(=O)c1oc2ccccc2c1NC(=O)Cc1ccccc1 9.46 unspecified
O=C1/C(=C/c2cccc([N+](=O)[O-])c2)Oc2cc(O)ccc21 -11.7 unspecified
CC1CC(Nc2ccccc2)c2ccccc2N1C(=O)c1ccco1 (stereo not drawn) 5.12 unspecified
CNC(=S)N/N=C/c1cc(C)n(-c2ccc(Cl)c(Cl)c2)c1C 4.74 unspecified
Cn1cccc1Cc1nnc(SCC(=O)N2CCN(c3ccccc3)CC2)n1-c1ccc(F)cc1 12.8 unspecified
Cc1cc(/C=C2\Cc3ccccc3C2=O)c(C)n1-c1ccccc1 2 unspecified
COc1ccc(Nc2nnc(-c3ccc(C)cc3)c3ccccc23)cc1C(=O)N1CCCCC1 -4.51 unspecified
Cc1ccc(CCNC(=O)CCS(=O)(=O)c2ccc(Br)cc2)cc1 -5.93 unspecified
O=C(OCc1nc2ccccc2s1)c1ccc([N+](=O)[O-])o1 7.21 unspecified
CCN(c1ccc(NC(=O)CCNC(=O)c2ccco2)cc1)C(C)C -9.22 unspecified
Nc1nc(-c2ccc(Cl)cc2)nn1C(=O)c1ccco1 11.3 unspecified
Cc1ccc2[nH]c(=O)c(CC=C(Cl)Cl)c(C)c2c1 2.84 unspecified
COc1ccc(-c2cc3cccc(OC)c3oc2=O)cc1 -101 unspecified
CN(CC1CCCN(CCc2ccc(F)cc2)C1)C(=O)CCC(F)(F)F (stereo not drawn) -4.76 unspecified
CC(NC(=O)C1CCCN(C(=O)c2ccc(Cl)cc2)C1)c1cccc(C(F)(F)F)c1 (stereo not drawn) -0.568 unspecified
Cc1cc(=O)n2nc(N3CCCC(C(=O)N4CCOCC4)C3)sc2n1 (stereo not drawn) -2.15 unspecified

— PubChem BioAssay AID493231 (Broad Institute, 2011)
